Source: PubChem
BoNT-F LC inh: BoNT/F light chain protease inhibitors, primary screen, biochemical, flow cytometry, MLPCN library | Botulinum neurotoxin type F light chain protease (Clostridium botulinum) | Multiplex microsphere protease cleavage assay | inhibition, % at 10 µM | actives 0.22% (n = 360,000); in the data active = inhibition above about 35%, passing the limit was not always enough; inconclusive = no clear call, values can overlap the other calls; note: plate controls were buffer without enzyme for full effect and enzyme alone for no effect
Bead autofluor: counter-screen for toxin protease inhibitors: compound fluorescence. compound autofluorescence counterscreen, microsphere flow cytometry; stronger effect = higher value. fluorescence intensity (test concentration not listed). actives 3.1% (n = 360,000); in the data active = fluorescence intensity above about 16000; inconclusive = no clear call, values can overlap the other calls
Anthrax LF inh2: Bacillus anthracis LF protease inhibitors, primary screen, biochemical, multiplex microsphere, MLPCN library; multiplex microsphere protease cleavage assay; inhibition, % at 10 µM; actives 0.12% (n = 360,000); note: plate controls were buffer without enzyme for full effect and enzyme alone for no effect
BoNT-A LC inh2: BoNT/A light chain protease inhibitors, primary screen, biochemical, flow cytometry, MLPCN library; multiplex microsphere protease substrate cleavage; inhibition, % at 10 µM; actives 0.17% (n = 360,000); note: plate controls were buffer without enzyme for full effect and enzyme alone for no effect
Vc quorum ag: inducers of Vibrio cholerae quorum light production without autoinducers, primary screen, BH1578 luxS cqsA deficient, single point; V. cholerae BH1578 lux reporter, luminescence, 6 h; activation, % at 18.7 µM; actives 0.16% (n = 350,000); in the data active = activation mostly above about 9.7%, no sharp cut-off; inconclusive = no clear call, values can overlap the other calls; inactive = mostly below about 3.7%
* hit, by the source's call; i = inactive; ? = inconclusive; . = not tested or not shown. Rows were chosen to be rich in hits. Some 3.5% of all compounds tested hit in one or more screens of this group. Cut-off read from the data, not from the text of the source, unless noted: active = inhibition above about 30%; inconclusive = no clear call, values can overlap the other calls; inactive = below that.

SMILES | BoNT-F LC inh | Bead autofluor | Anthrax LF inh2 | BoNT-A LC inh2 | Vc quorum ag
Cc1ccc(N(C)S(=O)(=O)c2cccc(C(=O)OCC(=O)N(C)Cc3ccccc3)c2)cc1 | 2.0 | 4923 | -2.8 | 0.3 | -0.8
COC(=O)c1sc(-c2ccc(C(C)(C)C)cc2)cc1NC(=O)CSCC(=O)O | ? | ? | 6.2 | 3.5 | -0.8
O=c1[nH]cnc2sc3c(c12)CCCC3 | -7.1 | 23869* | -1.6 | -3.0 | i
CC(=O)Cc1nsc(NC(=O)c2cc(-c3ccc(Cl)c(Cl)c3)oc2C)n1 | -4.3 | 23305* | -3.4 | -3.2 | -3.0
O=C(COC(=O)c1cccc(-n2cnnn2)c1)c1ccc(F)cc1 | . | . | . | . | -0.3
COc1ccc(NC(=O)N2CCC(c3nc(-c4cccs4)no3)CC2)cc1 | 6.3 | 9612 | -4.2 | 0.8 | i
Cc1ccc(S(=O)(=O)Cc2c(C)noc2C)cc1 | -3.6 | 22977* | -10.5 | -1.4 | i
CCOc1ccccc1OCCCC(=O)NCCc1ccc(S(N)(=O)=O)cc1 | -1.5 | 6338 | -1.7 | -1.6 | -0.4
CCOC(=O)c1cc(CC)sc1NC(=O)Cc1ccccc1 | -2.9 | 20942* | -4.4 | ? | i
CN(Cc1ccccc1)S(=O)(=O)c1cccc2cccnc12 | -3.1 | 24517* | -2.5 | -2.9 | -5.6
COc1ccccc1N1CCN(C2CCCN(C(=O)CC(F)(F)F)C2)CC1 (stereo not drawn) | -22.8 | 4234 | -1.6 | -0.1 | i
CCNc1ccc(Br)cc(C(=O)/C=C/c2ccccc2Cl)c1=O | 18.9 | 16998* | 45.1* | 51.8* | i
COc1ccc(Cc2nc(-c3ccc(Cl)cc3)no2)cc1 | -1.6 | 9633 | -4.0 | -1.1 | i
O=C(NCc1cccc(C(F)(F)F)c1)C1CCCN(c2ncccn2)C1 (stereo not drawn) | -0.1 | 22625* | -5.2 | ? | i
Cc1ccc(C(=O)NC(Cc2c[nH]c3ccccc23)C(=O)O)cc1 (stereo not drawn) | 0.5 | 20051* | -1.8 | ? | 1.4
Cc1cc(CNC(=O)Cc2c(F)cccc2Cl)nn1C | 1.6 | 19997* | -2.9 | 0.4 | i
C/C(=N\O)C1/C(=N/O)CC2C1C2(C)C (stereo not drawn) | -2.2 | 23424* | -0.6 | -0.6 | -0.1
C=CCn1c(-c2cccc(OCC)c2)n[nH]c1=S | -3.7 | 1945 | -1.8 | 0.9 | i
Nc1ccc(CN2CCOCC2)cc1 | -4.2 | 4467 | -3.2 | -0.7 | -0.6
Cc1nnc(SCCn2c(Br)nc3c2c(=O)n(C)c(=O)n3C)s1 | -17.0 | 5889 | -7.3 | -0.8 | i
CCOC(=O)c1c(NC(=O)Nc2cccc(Cl)c2)sc(C)c1C | -4.2 | 23460* | -5.3 | -2.3 | i
CCc1ccc2[nH]c(=O)c(C(c3nnnn3CCOC)N3CCN(c4ccccc4)CC3)cc2c1 (stereo not drawn) | 15.7 | 3730 | -0.5 | 2.1 | -1.4
COc1cccc(Cn2c(=S)[nH]c3ccc(N4CCOCC4)cc3c2=O)c1 | -2.6 | 20640* | -0.7 | -3.0 | i
COc1ccc(NC(=O)Nc2ccc(F)cc2F)c(C)c1 | -0.2 | 21747* | 0.4 | ? | -1.8
O=C(c1cnn2c(C(F)F)cc(-c3ccccc3)nc12)N1CCOCC1 | 4.1 | 21284* | -2.1 | 3.1 | -5.3
SMILES | BoNT-F LC inh | Bead autofluor | Anthrax LF inh2 | BoNT-A LC inh2 | Vc quorum ag
Cc1cc(C)n2nc(S(=O)(=O)NCCc3ccccc3)nc2n1 | 0.3 | 4341 | -0.5 | 0.4 | -0.2
Cc1ccc2cc(C)c(N3CCN(c4ccccn4)CC3)nc2c1 | -3.3 | 23535* | -4.0 | 0.3 | i
CCOC(=O)C1CCCN(C(=O)c2cn(CC)c3ccc(S(=O)(=O)N4CCCC4)cc3c2=O)C1 (stereo not drawn) | -2.4 | 16154* | -3.9 | 1.3 | i
Cc1ccc(C)c(S(=O)(=O)NCc2cccnc2)c1 | -4.1 | 21139* | -1.6 | -1.6 | i
O=C(Nc1ccccc1C(F)(F)F)N1CCN(c2ccc3nncn3n2)CC1 | -3.7 | 20519* | -3.9 | -1.9 | -0.2
Cc1cc(OCc2nn[nH]n2)c2c(-c3ccccc3)cc(=O)oc2c1 | 1.4 | 20272* | -2.5 | 1.0 | i
O=C(CN1CCSCC1)N/N=C/c1ccccc1F | -2.1 | 23296* | -0.5 | -0.4 | -0.2
Cc1cc(/C=N/NC(=O)c2cccs2)c(C)n1-c1ccccc1 | -19.8 | 4249 | -4.2 | -0.2 | -0.4
CSC1=C(C#N)C(c2ccc(Cl)cc2)C2=C(CC(C)(C)CC2=O)N1 (stereo not drawn) | -3.1 | 23927* | -6.4 | -2.0 | -5.3
O=C(Cn1cnnn1)OCC(=O)c1ccc(Cl)s1 | 0.9 | 22766* | 0.7 | 1.5 | -5.8
CCOC(=O)N1CCN(C(=O)c2cnn3c(C(F)F)cc(-c4ccc(C)cc4)nc23)CC1 | 22.0 | 4602 | -1.6 | 1.4 | -0.5
O=C1c2cc(Br)ccc2N(Cc2ccc(Br)cc2)S(=O)(=O)C1c1cc(Cl)c(Cl)cc1[N+](=O)[O-] (stereo not drawn) | -7.9 | 3626 | 0.5 | -0.7 | -0.4
Cc1ccc(CNC(=O)CSc2nc3ccsc3c(=O)n2NC(=O)c2ccccc2)cc1 | -3.0 | 23505* | -4.8 | -1.6 | -5.9
CC(C)C(=O)Nc1nnc(CSCc2ccccc2F)s1 | -1.6 | 8542 | -1.2 | -0.7 | -7.1
Cc1ccc(CNC(=O)Nc2cccc(C)c2)cc1 | -5.6 | 2262 | -2.7 | 0.2 | -0.2
CCc1c(C)sc(NC(=O)Cn2nc(C(F)(F)F)c3c2CCCC3)c1C#N | 3.0 | 22610* | 0.8 | 1.9 | i
CCCCn1c(N)c(N(CCC(C)C)C(=O)COC(=O)Cc2ccc(Cl)cc2)c(=O)[nH]c1=O | 0.5 | 3824 | 0.5 | 0.0 | -0.7
CCCc1nnc(NC(=O)C2CCN(C(=O)C3CC(=O)N(c4ccc(C)cc4)C3)CC2)s1 (stereo not drawn) | 8.4 | 4639 | 0.9 | 8.2 | -0.5
Cc1cc(C)c(OCCNCc2ccccc2)c(C)c1 | 0.1 | 4377 | 1.7 | -3.1 | -0.7
C=CCNc1nc(C(=O)OCC(=O)N(Cc2ccccc2)C(C)C)cs1 | -0.8 | 3902 | -7.6 | -0.4 | -0.4
O=C(CN1CCCCC1)N/N=C/c1ccc(Cl)cc1 | . | . | . | . | 0.0
CCOCCc1nnc(NC(=O)C(C)Oc2ccccc2)s1 (stereo not drawn) | -9.3 | 4670 | 0.5 | -0.2 | -2.9
CC(Sc1nc2ccccc2c(=O)n1C)C(=O)N(C)C1CCCCC1 (stereo not drawn) | 16.9 | 5644 | 1.7 | 3.7 | -1.4
CCCN(CCO)Cc1cccc(Cl)c1 | -2.3 | 16966* | 1.6 | -1.1 | -0.4
Cc1ccc(OCCSc2nnc(-c3ccncc3)n2C)cc1 | -7.2 | 22301* | 2.9 | 0.2 | 0.9
c1ccc(Cn2c(-c3cncs3)nc3ccccc32)cc1 | -3.6 | 20700* | 1.0 | -2.8 | i
